# Data: article PMC8384837, “Expanding the binding specificity for RNA recognition by a PUF domain”
# Tests used:
# Experiment in all cases: yeast three-hybrid, YBZ-1, SC-Leu-His + 0.5 mM 3-AT, 4 days
# Conditions in all cases: tags: N-Gal4 AD-HA kept; label: inside an RPR1-promoter hybrid RNA with tandem MS2 sites; ssRNA
# [1] = target: PUM1 PUF domain R4-MNR (Homo sapiens, UniProt Q14671 828-1176, N971M;H972N;Q975R)
# Summary of the method: (§1)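 Each repeat of the Pumilio-1 PUF domain was randomized at its three base-contacting residues, and these libraries were co-expressed from a centromeric plasmid with matching RNA elements in strain YBZ-1. After four days on SC-Leu (input) or SC-Leu-His + 0.5 mM 3-AT (selection), the repeat regions were PCR-amplified and Illumina-sequenced. The interaction score compares variant frequency between input and selection as a log change, computed in log2 with a pseudocount of 1 for absent variants.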
# [2] = target: PUM1 PUF domain R4-PYE (Homo sapiens, UniProt Q14671 828-1176, N971P;H972Y;Q975E)
# Summary of the method: as §1
# [3] = target: PUM1 PUF domain R5-RAP (Homo sapiens, UniProt Q14671 828-1176, C1007R;R1008A;Q1011P)
# Summary of the method: as §1
# [4] = target: PUM1 PUF domain R5-SGK (Homo sapiens, UniProt Q14671 828-1176, C1007S;R1008G;Q1011K)
# Summary of the method: as §1
# [5] = target: PUM1 PUF domain R5-KSR (Homo sapiens, UniProt Q14671 828-1176, C1007K;R1008S;Q1011R)
# Summary of the method: as §1
# [6] = target: PUM1 PUF domain R1-RRV (Homo sapiens, UniProt Q14671 828-1176, S863R;Q867V)
# Summary of the method: as §1
# [7] = target: PUM1 PUF domain R5-RKV (Homo sapiens, UniProt Q14671 828-1176, C1007R;R1008K;Q1011V)
# Summary of the method: as §1
# [8] = target: PUM1 PUF domain R7-VER (Homo sapiens, UniProt Q14671 828-1176, S1079V;N1080E;E1083R)
# Summary of the method: as §1
# [9] = target: PUM1 PUF domain R2-SWW (Homo sapiens, UniProt Q14671 828-1176, N899S;Y900W;Q903W)
# Summary of the method: as §1
sequence,measurement,setting,value
GGCUAGAACUAGUGGAUCCCCCGGCGCCCGGCGGCUCGAGCCCGGGUAAGUGUACAUAGUCUGCAUGCCGCCGGGCGCCAUGCCUGCAGGUCGACUCUAGAAAACAUG,binding signal,[1],3.28 log2 enrichment (interaction score)
same,binding signal,[2],0.65 log2 enrichment (interaction score)
GGCUAGAACUAGUGGAUCCCCCGGCGCCCGGCGGCUCGAGCCCGGGUAAGUGUUAAUAGUCUGCAUGCCGCCGGGCGCCAUGCCUGCAGGUCGACUCUAGAAAACAUG,binding signal,[3],0.85 log2 enrichment (interaction score)
same,binding signal,[4],2.15 log2 enrichment (interaction score)
same,binding signal,[5],2.77 log2 enrichment (interaction score)
GGCUAGAACUAGUGGAUCCCCCGGCGCCCGGCGGCUCGAGCCCGGGUAAGUGUAUAUAGUCUGCAUGCCGCCGGGCGCCAUGCCUGCAGGUCGACUCUAGAAAACAUG,binding signal,[1],4.01 log2 enrichment (interaction score)
same,binding signal,[2],4.08 log2 enrichment (interaction score)
GGCUAGAACUAGUGGAUCCCCCGGCGCCCGGCGGCUCGAGCCCGGGUAAGUGUAAAUGGUCUGCAUGCCGCCGGGCGCCAUGCCUGCAGGUCGACUCUAGAAAACAUG,binding signal,[6],1.17 log2 enrichment (interaction score)
GGCUAGAACUAGUGGAUCCCCCGGCGCCCGGCGGCUCGAGCCCGGGUAAGUGUAAAUUGUCUGCAUGCCGCCGGGCGCCAUGCCUGCAGGUCGACUCUAGAAAACAUG,binding signal,[6],3.36 log2 enrichment (interaction score)
GGCUAGAACUAGUGGAUCCCCCGGCGCCCGGCGGCUCGAGCCCGGGUAAGUGUCAAUAGUCUGCAUGCCGCCGGGCGCCAUGCCUGCAGGUCGACUCUAGAAAACAUG,binding signal,[3],4.21 log2 enrichment (interaction score)
same,binding signal,[7],2.43 log2 enrichment (interaction score)
same,binding signal,[4],0.9 log2 enrichment (interaction score)
same,binding signal,[5],4.35 log2 enrichment (interaction score)
GGCUAGAACUAGUGGAUCCCCCGGCGCCCGGCGGCUCGAGCCCGGGUAAGUUUAAAUAGUCUGCAUGCCGCCGGGCGCCAUGCCUGCAGGUCGACUCUAGAAAACAUG,binding signal,[8],3.22 log2 enrichment (interaction score)
GGCUAGAACUAGUGGAUCCCCCGGCGCCCGGCGGCUCGAGCCCGGGUAAGUGUAAAAAGUCUGCAUGCCGCCGGGCGCCAUGCCUGCAGGUCGACUCUAGAAAACAUG,binding signal,[9],3.5 log2 enrichment (interaction score)
